This note sets out measurements from PubChem BioAssay (Tox21).

A short description of test [1]: qHTS assay to test for compound auto fluorescence at 535 nm (green) in HEK293 cells (AID 720680). In general terms: Quantitative high-throughput screening tests each substance at several concentrations.
Test [2] in a line: qHTS assay to test for compound auto fluorescence at 460 nm (blue) in HEK293 cell free culture (AID 720681). In outline:
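Test compounds were pinned into cell-free culture medium (DMEM with 10% FBS) and fluorescence was read directly at Ex/Em 405/460 nm. Signals were expressed as fluorescence equivalents of triamterene, with DMSO vehicle as control.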

The nature of test [3]: qHTS assay to test for compound auto fluorescence at 535 nm (green) in HEK293 cell free culture (AID 720682). In outline: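 Each library compound, or DMSO control, is added by pintool to medium alone, comprising DMEM and 10% FBS. Emission at 535 nm following 485 nm excitation is quantified against fluorescein.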
A short description of test [4]: qHTS assay to test for compound auto fluorescence at 590 nm (red) in HEK293 cell free culture (AID 720683). An outline of the steps: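 Tox21 10K library compounds were pinned into cell-free DMEM with 10% FBS and fluorescence was read at excitation 540 nm. Activity is expressed as Rose Bengal sodium equivalency.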
A short description of test [5]: qHTS assay to test for compound auto fluorescence at 590 nm (red) in HepG2 cell free culture (AID 720684). In outline:
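Readout: intrinsic compound fluorescence at 590 nm emission after 540 nm excitation, scaled to Rose Bengal sodium. Matrix was cell-free MEM with 10% FBS; DMSO vehicle wells served as control.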

Test [6] is described as follows: qHTS assay to test for compound auto fluorescence at 460 nm (blue) in HepG2 cell free culture (AID 720685). An outline of the steps: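 Cell-free plates of MEM plus 10% FBS received 23 nL compound or DMSO vehicle; blue-channel (405/460 nm) intensity scored against triamterene as reference fluorophore.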
Test [7] is described as follows: qHTS assay to test for compound auto fluorescence at 535 nm (green) in HepG2 cell free culture (AID 720686).
Test [8] can be described thus: qHTS assay to test for compound auto fluorescence at 460 nm (blue) in HepG2 cells (AID 720687). In outline: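 Cells (2,000/well in MEM with 10% FBS) attached overnight at 37 C, then were exposed to compound or DMSO for 1 hr at 37 C, 5% CO2. Fluorescence read at Ex/Em 405/460 nm, expressed as triamterene-equivalent signal.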
Test [9] has as its target Glucocorticoid receptor (Homo sapiens) (UniProt P04150). The experiment in a line: qHTS assay to identify small molecule agonists of the glucocorticoid receptor (GR) signaling pathway (AID 720691; active means well fitted activation curve with a large enough effect in the signal ratio in the repeat runs, not every such curve was filed as active; inconclusive means weak or mixed curves, or effect the other way; inactive means no such curve, though single readings can be large or run the other way; the % refers to the signal ratio). The conditions noted are these: GR-bla HeLa, beta-lactamase reporter ratio, 18 h. In outline:
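Compounds in DMSO, alongside positive controls, were added to GR-bla HeLa reporter cells and incubated 18 h at 37 C; GRE-driven beta-lactamase was detected by fluorescence after 2 h with FRET substrate at room temperature.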

Test [10] has the same target. Kind of test: qHTS assay to identify small molecule antagonists of the glucocorticoid receptor (GR) signaling pathway (AID 720692; active means well fitted inhibition curve with a large enough effect in the signal ratio in the repeat runs, not every such curve was filed as active; inconclusive means weak or mixed curves, or effect the other way; inactive means no such curve, though single readings can be large or run the other way; the % refers to the signal ratio). An outline of the steps:
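In a 1536-well cell format, compounds were added 4 h after seeding GR-bla HeLa cells, together with dexamethasone at 5 nM final; reporter activity was measured by FRET-substrate fluorescence following 18 h at 37 C.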

Test [11] can be described thus: qHTS assay to identify small molecule antagonists of the glucocorticoid receptor (GR) signaling pathway - cell viability counter screen (AID 720693). Further: nearly all actives have a fitted effect of over 55% in size.
Test [12] is described as follows: qHTS assay for identifying genotoxic compounds that show differential cytotoxicity against isogenic chicken DT40 cell lines with known DNA damage response pathways - wild type cell line (AID 743012). Further: nearly all actives have a fitted effect of over 60% in size. Further: potency means the concentration at half of the fitted maximal effect. In outline: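 Viability of DNA repair-proficient chicken DT40 cells was assessed by CellTiter-Glo luminescence following 40 h compound exposure at 37 C/5% CO2.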
Test [13] is described as follows: qHTS assay for identifying genotoxic compounds that show differential cytotoxicity against isogenic chicken DT40 cell lines with known DNA damage response pathways - Rad54/Ku70 mutant cell line (AID 743015). Further: nearly all actives have a fitted effect of over 60% in size. Further: potency means the concentration at half of the fitted maximal effect.
Test [14] is described as follows: qHTS assay to identify small molecule antagonists of the androgen receptor (AR) signaling pathway - cell viability counter screen (AID 743033; further: nearly all actives have a fitted effect of over 45% in size).
Test [15] concerns the target Androgen receptor (Homo sapiens) (UniProt P10275). Kind of test: qHTS assay to identify small molecule antagonists of the androgen receptor (AR) signaling pathway (AID 743035; active means well fitted inhibition curve with a large enough effect in the signal ratio in the repeat runs, not every such curve was filed as active; inconclusive means weak or mixed curves, or effect the other way; inactive means no such curve, though single readings can be large or run the other way; the % refers to the signal ratio). In outline:
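Reporter HEK293 cells were exposed to compounds and R1881 overnight (16 h, 37C); beta-lactamase activity was then quantified by FRET fluorescence.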

The target is the same in test [16]. The experiment in a line: qHTS assay to identify small molecule agonists of the androgen receptor (AR) signaling pathway using the MDA cell line (AID 743040; further: nearly all actives have a fitted effect of over 20% in size). In outline: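 Agonist activity is measured as luciferase luminescence in human MDA-kb2 cells whose MMTV reporter responds to both AR and GR. Compounds in DMSO incubate 16 h at 37C, 0% CO2, and ONE-Glo is read after 30 min.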

The nature of test [17]: qHTS assay to identify small molecule antagonists of the androgen receptor (AR) signaling pathway using the MDA cell line - cell viability counter screen (AID 743041; further: nearly all actives have a fitted effect of over 45% in size). An outline of the steps: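 qHTS viability read-out; MDA-kb2 AR-luc; R1881-stimulated; 16 h exposure at 37C, 0% CO2; CellTiter-Fluor, 30 min; fluorescence intensity.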
The target of test [18] is Androgen receptor (Homo sapiens) (UniProt P10275). Kind of test: qHTS assay to identify small molecule antagonists of the androgen receptor (AR) signaling pathway using the MDA cell line (AID 743042; further: nearly all actives have a fitted effect of over 55% in size). In outline:
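MDA-kb2 cells (human breast carcinoma, stably carrying an MMTV-luciferase reporter responsive to AR and GR) were plated at 3,000 cells/well and preincubated 5 hr at 37C, then given compound plus R1881 agonist for 16 h. ONE-Glo luminescence was read.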

Test [19] is described as follows: qHTS assay for identifying genotoxic compounds that show differential cytotoxicity against isogenic chicken DT40 cell lines with known DNA damage response pathways - Rev3 mutant cell line (AID 743014). Further: nearly all actives have a fitted effect of over 55% in size.
In test [20] the target is Androgen receptor (Homo sapiens) (UniProt P10275). The experiment in a line: qHTS assay to identify small molecule agonists of the androgen receptor (AR) signaling pathway (AID 743036; active means well fitted activation curve with a large enough effect in the signal ratio in the repeat runs, with a control signal flat, not every such curve was filed as active; inconclusive means weak or mixed curves, or effect the other way; inactive means no such curve, though single readings can be large or run the other way; the % refers to the signal ratio). An outline of the steps:
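Following a 4 h settling period, AR-UAS-bla HEK293 cells were dosed with compounds for 16 h at 37C. A 2 h room-temperature incubation with LiveBLAzer B/G FRET substrate preceded the fluorescence measurement.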

The mark [21] stands for this setting: activation: at 62.4 µM (top of the series).

Unmarked numbers belong to inactive results. More than one record can exist for a structure, and the calls need not agree. Calls of active or inactive are those of the source. Unless noted, the call rests on the fitted dose curve; in most records, active means well fitted curve in the direction sought with a large enough effect in the repeat runs; inconclusive means weak or mixed curves; inactive means no such curve, though single readings can be large; an effect the other way counts as inactive or inconclusive.
On the % scale 0 is the no-effect control and ±100 the full control effect.

Sequence of Glucocorticoid receptor (Homo sapiens) (P04150 whole entry, looked up): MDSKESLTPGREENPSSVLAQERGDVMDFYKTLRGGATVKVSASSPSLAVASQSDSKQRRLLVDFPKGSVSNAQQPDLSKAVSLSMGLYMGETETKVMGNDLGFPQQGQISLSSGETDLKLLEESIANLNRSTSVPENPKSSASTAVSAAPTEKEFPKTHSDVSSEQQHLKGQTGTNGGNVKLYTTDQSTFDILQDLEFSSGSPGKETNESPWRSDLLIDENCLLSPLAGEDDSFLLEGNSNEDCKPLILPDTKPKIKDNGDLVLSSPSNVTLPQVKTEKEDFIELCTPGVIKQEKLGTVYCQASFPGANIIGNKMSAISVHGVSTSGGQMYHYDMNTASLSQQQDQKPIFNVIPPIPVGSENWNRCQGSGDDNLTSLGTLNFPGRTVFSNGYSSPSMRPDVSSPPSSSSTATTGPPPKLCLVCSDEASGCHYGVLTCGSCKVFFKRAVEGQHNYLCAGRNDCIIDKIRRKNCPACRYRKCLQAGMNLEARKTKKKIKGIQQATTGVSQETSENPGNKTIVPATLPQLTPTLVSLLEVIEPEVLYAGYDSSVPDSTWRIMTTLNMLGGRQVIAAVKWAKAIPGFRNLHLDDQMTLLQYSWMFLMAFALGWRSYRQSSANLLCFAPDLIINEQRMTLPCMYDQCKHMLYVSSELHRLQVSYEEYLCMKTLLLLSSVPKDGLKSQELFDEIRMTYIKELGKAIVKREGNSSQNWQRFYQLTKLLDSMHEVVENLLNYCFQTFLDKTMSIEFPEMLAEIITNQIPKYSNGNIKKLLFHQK
Sequence of Androgen receptor (Homo sapiens) (P10275 whole entry, looked up): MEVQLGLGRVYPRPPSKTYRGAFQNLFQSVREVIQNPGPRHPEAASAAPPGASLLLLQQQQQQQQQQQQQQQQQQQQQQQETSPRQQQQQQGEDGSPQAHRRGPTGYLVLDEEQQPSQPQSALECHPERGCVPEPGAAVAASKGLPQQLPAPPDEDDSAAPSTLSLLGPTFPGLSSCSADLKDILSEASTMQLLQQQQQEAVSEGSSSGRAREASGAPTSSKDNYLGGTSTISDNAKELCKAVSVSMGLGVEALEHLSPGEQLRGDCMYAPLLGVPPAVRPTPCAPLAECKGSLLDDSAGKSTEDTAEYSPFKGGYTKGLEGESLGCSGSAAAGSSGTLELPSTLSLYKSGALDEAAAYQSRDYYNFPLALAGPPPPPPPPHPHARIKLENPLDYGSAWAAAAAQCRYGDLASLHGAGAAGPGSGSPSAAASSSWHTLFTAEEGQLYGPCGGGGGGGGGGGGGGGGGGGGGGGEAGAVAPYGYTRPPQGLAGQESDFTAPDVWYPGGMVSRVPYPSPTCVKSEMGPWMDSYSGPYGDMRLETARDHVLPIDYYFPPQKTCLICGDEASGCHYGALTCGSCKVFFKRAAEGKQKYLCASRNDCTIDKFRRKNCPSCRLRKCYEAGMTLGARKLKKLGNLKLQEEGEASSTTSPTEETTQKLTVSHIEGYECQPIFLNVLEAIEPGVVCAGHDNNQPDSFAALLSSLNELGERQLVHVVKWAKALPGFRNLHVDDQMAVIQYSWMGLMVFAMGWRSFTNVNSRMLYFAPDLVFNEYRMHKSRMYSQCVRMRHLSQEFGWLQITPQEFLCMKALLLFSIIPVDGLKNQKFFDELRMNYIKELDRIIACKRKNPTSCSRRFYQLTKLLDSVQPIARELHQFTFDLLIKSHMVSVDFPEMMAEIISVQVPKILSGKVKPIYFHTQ

For the compound `O=C(O)COc1ccc(C(=O)c2cccs2)c(Cl)c1Cl`, the compound was classed as inactive in [1], in test [3], in test [4] and in [5]. For the same compound, the Potency result in test [2], in [6], in test [7], in [8], in test [9] (setting [21]) and in [10] was “inactive” throughout. Moreover, the Potency entry in [11], in test [12], in [13], in [14], in test [15] and in [16] was “inactive” throughout. Further, the Potency result in test [17] and in test [18] was “inactive” each time.

As to `O=C1c2c(O)cccc2[C@H]([C@@H]2O[C@H](CO)[C@@H](O)[C@H](O)[C@H]2O)c2cc(CO)cc(O)c21`, the compound was called inactive in test [1], in [3], in test [4] and in test [5]. Besides, the Potency entry in [2], in test [6], in [7], in test [8], in [10] and in [11] was “inactive” in each case. Also, the Potency entry in test [12], in [19], in test [14] and in [17] was “inactive” throughout. The activation in test [9] (setting [21]) is 14.2% [inconclusive] (active); in [9] (at 62.4 µM (top of the series)), -0.87%.

On to `O=C(O)/C=C/C(=O)Nc1ccc(S(=O)(=O)Nc2nccs2)cc1`, for which the compound was called inactive in test [1], in test [3], in test [4] and in [5]. The Potency result in test [2], in test [6], in [7], in test [8], in test [9] (setting [21]) and in test [10] was “inactive” in each case. The Potency result in test [11], in [12], in test [19], in test [13], in test [14] and in test [17] was “inactive” throughout.

On to `CO[C@H]1C[C@H](O[C@H]2[C@H](C)[C@@H](O[C@@H]3O[C@H](C)C[C@H](N(C)C)[C@H]3O)[C@@H](C)C[C@]3(CO3)C(=O)[C@H](C)[C@@H](O)[C@@H](C)[C@@H](C)OC(=O)[C@@H]2C)O[C@@H](C)[C@@H]1O`, for which the compound was called inactive in test [1], in [3], in test [4] and in test [5]. Moreover, the Potency result in test [2], in test [6], in test [7], in [8], in [9] (setting [21]) and in [10] was “inactive” each time. For the same compound, the Potency entry in test [11], in test [12], in test [19], in test [13], in [14] and in test [17] was “inactive” in each case.

With `CC(C)NCC1CCc2cc(CO)c([N+](=O)[O-])cc2N1` (configuration not stated), the outcome in test [1], in test [3], in test [4] and in [5] was inactive. Further, the Potency entry in [2], in test [6], in test [7], in [8], in test [9] (setting [21]) and in [10] was “inactive” throughout. Moreover, the Potency entry in test [11], in test [12], in [19], in test [13], in [14] and in test [15] was “inactive” in each case. Further, the Potency entry in test [20], in test [16], in test [17] and in test [18] was “inactive” each time.

In the case of `CCN(CC)CC#CCOC(=O)C(O)(c1ccccc1)C1CCCCC1` (configuration not stated), the compound was classed as inactive in test [1], in test [3], in test [4] and in test [5]. Also, the Potency result in test [2], in [6], in test [7], in test [8], in [9] (setting [21]) and in test [10] was “inactive” in each case. The Potency result in test [11], in test [14] and in test [17] was “inactive” throughout. The Potency in [12] was 11.9 µM (active); in [13], 26.6 µM (active).

As for `FC(F)(F)COCC(F)(F)F`, the outcome in test [1], in [3], in test [4] and in test [5] was inactive. In addition, the Potency result in test [2], in test [6], in test [7], in [8], in test [9] (setting [21]) and in test [10] was “inactive” in each case. Besides, the Potency result in [11], in [12], in test [19], in [13], in test [14] and in test [17] was “inactive” in each case.
